Source: PubChem BioAssay (NCI)
The panel holds about 83,000 compounds, 20% with a hit somewhere; the sample as a whole holds those more often.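 Single-dose data. Exposure time 48 hours. Values below 10 considered active.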 Unmarked numbers belong to inactive results. Activity calls are given as the source filed them.

system: SR leukemia; assay: NCI-60 one-dose screen, 48 h (100 = growth as untreated, 0 = no growth, -100 = all killed); details: 10 µM unless noted

SMILES	growth
O=S(=O)(NCCCNc1nccc(-c2c(-c3ccc(F)c(O)c3)nc3sccn23)n1)c1ccc(Cl)cc1	61.6%
Nc1ccc(S(=O)(=O)c2ccc(Cl)cc2)cc1	112%
O=C1OC(c2ccccc2)=N/C1=C\c1ccc([N+](=O)[O-])cc1	97.3%
CC(Br)C(Br)c1cc2c(cc1Br)OCO2 (stereo unspecified)	98.6%
COc1ncc(-c2ccc3ncnc(Nc4cccc(Cl)c4)c3c2)cc1NS(=O)(=O)CCN1CCOCC1	9.25% (active)
CCCCC[C@@H]1Cc2cc(O)c(C(=O)O)c3c2[C@H](C[C@@]2(CCCO2)O3)O1	64.4%
CC(C)C[C@H](NC(=O)[C@@H](Cc1ccccc1)n1ccc(Nc2ccccc2)cc1=O)B(O)O	21%
N#CC1=C(N)n2nc(-c3ccncc3)nc2NC1c1cccc2ccccc12 (stereo unspecified)	80.3%
O=c1cc(C2NCCc3c2[nH]c2ccccc32)c2c(ccc3ccccc32)o1 (stereo unspecified)	51.3%
CC(C)CCC[C@@H](C)[C@H]1CC[C@H]2[C@@H]3CC[C@H]4C/C(=N/O)CC[C@]4(C)[C@H]3CC[C@]12C	99.6%
COc1ccc(/C=C/C(=O)c2cccc(B(O)O)c2)cc1O	6.45% (active)
O=c1oc2c([nH]c3ccc4ccccc4c32)c2ccccc12	102%
O=C(NCCc1c[nH]c2ccccc12)C1Cc2ccccc2CN1C(=O)c1ccco1 (stereo unspecified)	65.5%
CC/C=C\C[C@H]1C/C=C2/C(=O)C(Cl)=C[C@@H]2C/C=C\CCCC(=O)O1	-2.48% (active)
C/C(=N\NC(=O)CC#N)c1cc2cc(Cl)ccc2o1	84.8%
O=C(Nc1ccc(F)cc1)c1cc([N+](=O)[O-])ccc1O	83.7%
CCN(CC)CCSc1c2ccc(Cl)cc2nc2ccc(OC)cc12	12.1%
O=[N+]([O-])c1ccc(S(=O)(=O)N2CCN(c3ccnc4cc(Cl)ccc34)CC2)c([N+](=O)[O-])c1	3.12% (active)
O=[N+]([O-])c1c(S(=O)(=O)O)cc2cc(S(=O)(=O)O)ccc2c1[N+](=O)[O-]	103%

SMILES	growth
Clc1nc(Cl)c2ncn(C/C=C/Cn3cnc4c(Cl)nc(Cl)nc43)c2n1	-14.2% (active)
CC(C)C[C@H](NC(=O)Cn1ccc(NCc2ccccc2)cc1=O)B(O)O	5.45% (active)
N#Cc1ccc(NC(=O)c2ccc3cccnc3c2O)cc1	25.6%
CCCCCCc1nc2c(c(C)nn2-c2ccccc2)c2c1CCCCC2	97.7%
Nc1nc(N)c2nc(CNc3ccc(C(=O)CC(CCC(=O)O)C(=O)O)cc3)cnc2n1 (stereo unspecified)	28.6%
Nc1nc(Cl)c2c(ncn2Cc2ccc(CCl)cc2)n1	83.2%
CCOc1ccc(/C=C/C=N/NC(N)=S)cc1	70.4%
COc1cc(/C=C/C(=O)c2ccccc2O)ccc1OCCCOc1cc2c(cc1OC)C(=O)N1CCC[C@H]1C=N2	-13.8% (active)
CC(CCc1ccccc1)NC(=O)c1n[nH]c(=O)c2ccccc12 (stereo unspecified)	60.7%
COc1cc(-c2nc(-c3nc4ccccc4[nH]3)cc3c2[nH]c2ccccc23)cc(OC)c1OC	45.2%
O=C(/C=C/CN1CCOCC1)Nc1cc2c(Nc3ccc(F)c(Cl)c3F)ncnc2cc1OCCOC(F)F	60.7%
COc1cc(NS(C)(=O)=O)ccc1Nc1c2ccc([N+](=O)[O-])cc2nc2c(C)cccc12	15.6%
O=S(=O)(NCCCNc1cc(-c2cn(-c3ccccc3)nc2-c2cccc(O)c2)ccn1)c1cccc2ccccc12	13.9%
O=c1[nH]c(-c2cn(-c3ccc(Cl)cc3)nn2)nc2ccccc12	80.4%
CCN(C(=O)c1cc2ccccc2[nH]1)[C@H]1CCC[C@@H](NCc2ccc(OC)cc2)C1	69.2%
COc1ccc(/C=C/C(=O)c2ccc(B(O)O)cc2)cc1O	19.6%
Clc1ccc2c(c1)NC1(CCSc3ccccc31)n1nccc1-2 (stereo unspecified)	91.6%
O=C1NC(Cc2c[nH]c3ccccc23)C(=O)N1Cc1ccc(Cl)cc1 (stereo unspecified)	90.1%
CCCCCCCCCCC/C=C\C[C@H](O)C/C=C1/C(=O)C=C[C@@H]1C/C=C\CCCC(=O)OC	6.46% (active)

system: RPMI-8226 leukemia; assay: as above; details: 10 µM unless noted

SMILES	growth
O=S(=O)(NCCCNc1nccc(-c2c(-c3ccc(F)c(O)c3)nc3sccn23)n1)c1ccc(Cl)cc1	43.1%
Nc1ccc(S(=O)(=O)c2ccc(Cl)cc2)cc1	101%
O=C1OC(c2ccccc2)=N/C1=C\c1ccc([N+](=O)[O-])cc1	102%
CC(Br)C(Br)c1cc2c(cc1Br)OCO2 (stereo unspecified)	105%
COc1ncc(-c2ccc3ncnc(Nc4cccc(Cl)c4)c3c2)cc1NS(=O)(=O)CCN1CCOCC1	12.7%
CCCCC[C@@H]1Cc2cc(O)c(C(=O)O)c3c2[C@H](C[C@@]2(CCCO2)O3)O1	98.7%
CC(C)C[C@H](NC(=O)[C@@H](Cc1ccccc1)n1ccc(Nc2ccccc2)cc1=O)B(O)O	-16% (active)
N#CC1=C(N)n2nc(-c3ccncc3)nc2NC1c1cccc2ccccc12 (stereo unspecified)	74.9%
O=c1cc(C2NCCc3c2[nH]c2ccccc32)c2c(ccc3ccccc32)o1 (stereo unspecified)	73.6%
CC(C)CCC[C@@H](C)[C@H]1CC[C@H]2[C@@H]3CC[C@H]4C/C(=N/O)CC[C@]4(C)[C@H]3CC[C@]12C	101%
COc1ccc(/C=C/C(=O)c2cccc(B(O)O)c2)cc1O	5.96% (active)
O=c1oc2c([nH]c3ccc4ccccc4c32)c2ccccc12	103%
O=C(NCCc1c[nH]c2ccccc12)C1Cc2ccccc2CN1C(=O)c1ccco1 (stereo unspecified)	87.3%
CC/C=C\C[C@H]1C/C=C2/C(=O)C(Cl)=C[C@@H]2C/C=C\CCCC(=O)O1	-14.1% (active)
C/C(=N\NC(=O)CC#N)c1cc2cc(Cl)ccc2o1	90.2%
O=C(Nc1ccc(F)cc1)c1cc([N+](=O)[O-])ccc1O	32.4%
CCN(CC)CCSc1c2ccc(Cl)cc2nc2ccc(OC)cc12	72.7%
O=[N+]([O-])c1ccc(S(=O)(=O)N2CCN(c3ccnc4cc(Cl)ccc34)CC2)c([N+](=O)[O-])c1	25.7%
O=[N+]([O-])c1c(S(=O)(=O)O)cc2cc(S(=O)(=O)O)ccc2c1[N+](=O)[O-]	109%

SMILES	growth
Clc1nc(Cl)c2ncn(C/C=C/Cn3cnc4c(Cl)nc(Cl)nc43)c2n1	-17.3% (active)
CC(C)C[C@H](NC(=O)Cn1ccc(NCc2ccccc2)cc1=O)B(O)O	-13.9% (active)
N#Cc1ccc(NC(=O)c2ccc3cccnc3c2O)cc1	23.4%
CCCCCCc1nc2c(c(C)nn2-c2ccccc2)c2c1CCCCC2	105%
Nc1nc(N)c2nc(CNc3ccc(C(=O)CC(CCC(=O)O)C(=O)O)cc3)cnc2n1 (stereo unspecified)	58.3%
Nc1nc(Cl)c2c(ncn2Cc2ccc(CCl)cc2)n1	33.8%
CCOc1ccc(/C=C/C=N/NC(N)=S)cc1	39.7%
COc1cc(/C=C/C(=O)c2ccccc2O)ccc1OCCCOc1cc2c(cc1OC)C(=O)N1CCC[C@H]1C=N2	-21.7% (active)
CC(CCc1ccccc1)NC(=O)c1n[nH]c(=O)c2ccccc12 (stereo unspecified)	85.6%
COc1cc(-c2nc(-c3nc4ccccc4[nH]3)cc3c2[nH]c2ccccc23)cc(OC)c1OC	-4.95% (active)
O=C(/C=C/CN1CCOCC1)Nc1cc2c(Nc3ccc(F)c(Cl)c3F)ncnc2cc1OCCOC(F)F	17.8%
COc1cc(NS(C)(=O)=O)ccc1Nc1c2ccc([N+](=O)[O-])cc2nc2c(C)cccc12	-19.8% (active)
O=S(=O)(NCCCNc1cc(-c2cn(-c3ccccc3)nc2-c2cccc(O)c2)ccn1)c1cccc2ccccc12	7.85% (active)
O=c1[nH]c(-c2cn(-c3ccc(Cl)cc3)nn2)nc2ccccc12	83.5%
CCN(C(=O)c1cc2ccccc2[nH]1)[C@H]1CCC[C@@H](NCc2ccc(OC)cc2)C1	86%
COc1ccc(/C=C/C(=O)c2ccc(B(O)O)cc2)cc1O	6.12% (active)
Clc1ccc2c(c1)NC1(CCSc3ccccc31)n1nccc1-2 (stereo unspecified)	94.6%
O=C1NC(Cc2c[nH]c3ccccc23)C(=O)N1Cc1ccc(Cl)cc1 (stereo unspecified)	73.1%
CCCCCCCCCCC/C=C\C[C@H](O)C/C=C1/C(=O)C=C[C@@H]1C/C=C\CCCC(=O)OC	-10.2% (active)
